# Experimental data taken from PubChem BioAssay.
# The source made the active and inactive calls. Unless noted, how the calls were made is not given here.
# Legend:
# [1] = compound effects on lung adenocarcinoma cell viability – A549, calcein-AM fluorescence, 48 h, basal, profiling panel (AID 1162); conditions: higher = more signal; further: test concentration not given here
# [2] = compound effects on differentiated 3T3-L1 adipocyte viability – cell-based, 3T3-L1 adipocytes, calcein-AM fluorescence, 48 h, basal, profiling panel (AID 1163); conditions: 3T3-L1 adipocytes viability, higher = more signal; further: test concentration not given here
# [3] = compound effects on hepatocellular carcinoma cell viability – HepG2, calcein-AM fluorescence, 48 h, basal, profiling panel (AID 1164); conditions: higher = more signal; further: test concentration not given here
# [4] = compound effects on multiple myeloma cell viability – MM1S, calcein-AM fluorescence, 48 h, basal, profiling panel (AID 1165); conditions: higher = more signal; further: test concentration not given here
# [5] = calcein-AM signal in unstimulated myeloma cells – cell-based, calcein-AM fluorescence, 48 h, PK04 Diversity Set, profiling panel (AID 1166); conditions: RPMI8226 myeloma viability, higher = more signal;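 further: cells grown under basal conditions without added stimulus; test concentration not given here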
# [6] = JC-1 mitochondrial signal, unstimulated HepG2 cells – cell-based, JC-1 fluorescence, 24 h, 100 nL compound, profiling panel (AID 1167); conditions: HepG2 mitochondrial potential, higher = more signal; further: test concentration not given here
# [7] = JC-1 mitochondrial signal, unstimulated adipocytes – cell-based, JC-1 fluorescence, 3T3-L1 adipocytes, 24 h, 100 nL compound, profiling panel (AID 1168); conditions: JC-1 mitochondrial fluorescence, higher = more signal, called active from +8 up or from −8 down; further: test concentration not given here
# [8] = JC-1 mitochondrial signal, unstimulated myeloma cells – cell-based, JC-1 fluorescence, RPMI8226, 24 h, 100 nL compound, profiling panel (AID 1169); conditions: JC-1 mitochondrial potential fluorescence, higher = more signal; further: test concentration not given here
# [9] = JC-1 mitochondrial signal, unstimulated MM1S myeloma – cell-based, JC-1 fluorescence, 24 h, 100 nL compound, profiling panel (AID 1170); conditions: MM1S mitochondrial potential, higher = more signal; further: test concentration not given here
# [10] = resazurin metabolic signal in A549 cells – cell-based, resazurin fluorescence, 24 h, PK04 Diversity Set, profiling panel (AID 1171); conditions: A549 viability, higher = more signal, called active from +8 up or from −8 down; further: test concentration not given here
# [11] = resazurin metabolic signal in HepG2 cells – cell-based, resazurin fluorescence, 24 h, PK04 Diversity Set, profiling panel (AID 1172); conditions: HepG2 viability, higher = more signal; further: test concentration not given here
# [12] = budding yeast growth changes without added modifier – OD600, strain BY4716, 24 h, basal condition, primary screen (AID 1173); conditions: S. cerevisiae BY4716 growth, OD600, 24 h; higher = more signal, called active from +8 up or from −8 down
# [13] = viability profiling in MM1S myeloma cells – cell-based, resazurin fluorescence, basal, 24 h, PK04 Diversity Set, profiling panel (AID 1174); conditions: higher = more signal, called active from +8 up or from −8 down; further: test concentration not given here
# [14] = target: Dihydroorotate dehydrogenase (quinone), mitochondrial (Plasmodium falciparum (isolate 3D7)) (UniProt Q08210); assay: inhibition of P. falciparum DHODH – biochemical, C-terminal His tag, absorbance 600 nm, primary screen (AID 1175); conditions: PfDHODH enzyme, DCIP absorbance 600 nm; higher = more signal, called active from +8 up or from −8 down;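 further: recombinant parasite enzyme with a five histidine tag at its C terminus; test concentration not given here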
# [15] = inhibition of PAO1 biofilm formation – strain PAO1, LB-PBS medium, absorbance 600 nm, primary screen (AID 1176); further: test concentration not given here; conditions: P. aeruginosa PAO1 growth/biofilm, A600, 12 h; higher = more signal
# [16] = growth modulation of vineyard yeast isolate – strain RM11-1a, OD600, basal, 24 h, primary screen (AID 1177);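 further: cultures grown under basal conditions with no added stressor; test concentration not given here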; conditions: S. cerevisiae RM11-1a growth, OD600, 24 h; higher = more signal, called active from +8 up or from −8 down
# [17] = growth of efflux-deficient E. coli DRC39 – strain DRC39, OD650, 24 h, E. coli filamentation inducers, primary screen (AID 1178);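 further: growth measured as culture turbidity by optical density at 650 nm; test concentration not given here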; conditions: E. coli DRC39 acrAB, higher = more signal, called active from +8 up or from −8 down
# [18] = growth of efflux-deficient E. coli DRC39 – strain DRC39, OD650, 48 h, E. coli filamentation inducers, primary screen (AID 1179);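 further: screen aims at cell division blockers that make cells filament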; conditions: E. coli DRC39 delta-acrAB growth, higher = more signal, called active from +8 up or from −8 down
# [19] = viability profiling in RPMI8226 myeloma cells – cell-based, resazurin fluorescence, basal, 24 h, PK04 Diversity Set, profiling panel (AID 1180); conditions: higher = more signal;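 further: RPMI8826 multiple myeloma cell line at 5000 cells per well; test concentration not given here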
# [20] = target: E3 ubiquitin-protein ligase XIAP (Homo sapiens) (UniProt P98170); assay: small molecules binding XIAP protein – biophysical, small-molecule microarray, fluorescence 635 nm, primary screen (AID 1181); conditions: higher = more signal;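 further: score merges 667 nm emission and signal to noise over triplicate slides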
# Sequence of E3 ubiquitin-protein ligase XIAP (Homo sapiens) (P98170 whole entry, looked up): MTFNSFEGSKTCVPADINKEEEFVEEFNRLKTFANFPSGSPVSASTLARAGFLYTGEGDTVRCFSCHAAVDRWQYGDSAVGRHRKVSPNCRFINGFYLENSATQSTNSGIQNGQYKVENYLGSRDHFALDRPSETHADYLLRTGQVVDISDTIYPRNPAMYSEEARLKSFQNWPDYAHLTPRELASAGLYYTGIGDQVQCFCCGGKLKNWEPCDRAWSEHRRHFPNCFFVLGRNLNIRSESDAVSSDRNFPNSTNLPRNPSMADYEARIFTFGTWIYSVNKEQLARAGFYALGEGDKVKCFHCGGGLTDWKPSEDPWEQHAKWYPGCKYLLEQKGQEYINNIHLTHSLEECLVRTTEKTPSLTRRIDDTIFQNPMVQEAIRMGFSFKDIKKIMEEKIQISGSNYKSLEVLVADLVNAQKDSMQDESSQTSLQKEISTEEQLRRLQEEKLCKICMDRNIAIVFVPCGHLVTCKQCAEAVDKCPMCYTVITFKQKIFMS
# Sequence of Dihydroorotate dehydrogenase (quinone), mitochondrial (Plasmodium falciparum (isolate 3D7)) (Q08210 whole entry, looked up): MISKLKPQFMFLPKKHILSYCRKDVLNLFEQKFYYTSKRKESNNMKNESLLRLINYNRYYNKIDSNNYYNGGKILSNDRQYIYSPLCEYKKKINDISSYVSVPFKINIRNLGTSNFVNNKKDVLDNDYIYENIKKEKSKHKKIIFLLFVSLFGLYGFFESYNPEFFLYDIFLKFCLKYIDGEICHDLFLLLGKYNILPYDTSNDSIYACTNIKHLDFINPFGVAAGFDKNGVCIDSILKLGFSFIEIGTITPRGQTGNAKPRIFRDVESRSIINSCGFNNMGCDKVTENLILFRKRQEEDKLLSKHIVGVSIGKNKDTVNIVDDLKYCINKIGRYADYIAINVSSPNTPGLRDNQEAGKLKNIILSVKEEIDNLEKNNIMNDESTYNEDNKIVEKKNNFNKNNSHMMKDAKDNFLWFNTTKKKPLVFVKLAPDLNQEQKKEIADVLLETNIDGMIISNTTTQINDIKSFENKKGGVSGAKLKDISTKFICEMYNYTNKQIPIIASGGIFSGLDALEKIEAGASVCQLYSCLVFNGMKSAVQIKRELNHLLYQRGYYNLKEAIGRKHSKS
Structure (SMILES),z-score [1],z-score [2],z-score [3],z-score [4],z-score [5],z-score [6],z-score [7],z-score [8],z-score [9],z-score [10],z-score [11],z-score [12],z-score [13],composite z-score [14],z-score [15],z-score [16],z-score [17],z-score [18],z-score [19],composite z-score [20]
CN1C(=O)C2C=CC(C(O)c3ccccn3)N(N(c3ccccc3)c3ccccc3)C2C1=O (stereo not given),-0.711,-1.63,-0.108,0.0262,-0.771,-1.53,-0.695 (inactive),0.305,-0.468,-0.859 (inactive),-1.15,0.527 (inactive),-0.555 (inactive),0.464 (inactive),1.01 (inactive),0.429 (inactive),-0.155 (inactive),-0.38 (inactive),-0.368,0.304
[N-]=[N+]=Nc1ccccc1[C@H]1OC(c2ccc(OCCCO)cc2)=N[C@@]1(Cc1ccccc1)C(=O)N1CCCCC1,-0.127,-0.019,-0.683,-3.09,-3.83,-0.251,1.44 (inactive),-1.15,-2.77,-2.29 (inactive),-1.16,-0.722 (inactive),-3.61 (inactive),-0.827 (inactive),0.603 (inactive),1.97 (inactive),0.359 (inactive),0.617 (inactive),-4.52,0.0197
C=CCC(OC(C)=O)[C@@H]1[C@@H](N(Cc2ccc(-c3ccccc3)cc2)C(=O)Cc2ccc(F)cc2)c2cc(OCCCO)ccc2N1C(=O)Cc1ccc(OC)cc1 (stereo not given in full),0.178,0.0992,0.833,0.399,-0.279,1.69,-1.02 (inactive),-0.112,-0.362,0.084 (inactive),-0.939,0.637 (inactive),0.0774 (inactive),-0.433 (inactive),-0.431 (inactive),0.313 (inactive),-0.455 (inactive),-0.14 (inactive),-0.103,0.0757
C=CCC(OC(C)=O)[C@@H]1[C@@H](N(Cc2ccc(-c3cccc(C(F)(F)F)c3)o2)C(=O)c2ccc(-c3ccccc3)cc2)c2cc(OCCCO)ccc2N1C(=O)c1ccc2ccccc2n1 (stereo not given in full),-0.157,0.585,-0.474,0.0887,0.458,2.07,-0.572 (inactive),0.378,-0.0621,0.264 (inactive),-0.0845,1.59 (inactive),0.328 (inactive),-0.32 (inactive),0.857 (inactive),0.859 (inactive),-0.347 (inactive),-0.302 (inactive),-0.556,-0.152
OCCCC1=CC(c2ccc(CN3CCCC3)cc2)N(Cc2sc3ccccc3c2Cl)CC1 (stereo not given),0.48,-0.301,0.212,-3.45,-3.64,3.4,0.0544 (inactive),-0.252,-0.356,0.341 (inactive),-0.516,-7.47 (inactive),-0.846 (inactive),0.721 (inactive),0.367 (inactive),0.922 (inactive),-0.365 (inactive),-1.05 (inactive),0.234,0.0623
CN(C)CCCNC(=O)[C@@]1(c2ccc([N+](=O)[O-])cc2)CC(=O)N(CC23CC4CC(CC(C4)C2)C3)[C@@H]1c1ccc(CO)cc1I,-4.27,-0.0899,-5.25,-3.97,-4.15,-2.77,1.94 (inactive),-0.913,-2.37,-7.13 (inactive),-6.51,-16.9 (active),-9.05 (active),-0.173 (inactive),0.277 (inactive),-20.9 (active),-1.46 (inactive),-2.96 (inactive),-6.63,-0.0541
CCCCO[C@H]1C[C@H]2C(I)=C[C@@H]1C(=O)[C@]21CO1,-0.788,-0.894,-0.534,-1.98,-1.16,-1.39,-0.0178 (inactive),0.432,-0.569,0.0651 (inactive),-0.0876,-8.45 (active),-0.67 (inactive),-0.0864 (inactive),0.0481 (inactive),-1.31 (inactive),-0.814 (inactive),-1.05 (inactive),-0.0824,-0.255
CCCCCCc1nc(C2CC2)cc2c1[Si](C(C)C)(C(C)C)O[C@H]2c1ccccc1,-0.036,-0.177,-0.106,-0.892,-0.517,-1.09,-0.731 (inactive),0.573,0.0835,0.254 (inactive),-0.868,0.391 (inactive),-0.749 (inactive),0.423 (inactive),0.0672 (inactive),-0.553 (inactive),-0.476 (inactive),-0.594 (inactive),-0.249,-0.0872
CC(=O)NCCCC[C@@H]1NC(=O)[C@@H]2C[C@H](C(=O)NCCCC[N+](C)(C)C)[C@H](c3ccc(O)cc3)N2C1=O,-0.431,0.994,-1.29,-0.606,0.274,-1.42,-0.152 (inactive),-0.547,-0.0697,-1.04 (inactive),-0.294,-0.0108 (inactive),-1.23 (inactive),-30.7 (active),2.35 (inactive),0.55 (inactive),-0.0376 (inactive),-1.1 (inactive),-1.2,-0.168
[N-]=[N+]=NCc1ccccc1C[C@]1(C(N)=O)N=C(c2ccc(OCCCO)cc2)O[C@H]1c1ccccc1,-0.277,-0.0112,-0.284,-2.25,-1.04,-0.417,0.587 (inactive),-0.715,-0.464,0.004 (inactive),1,-0.198 (inactive),-0.726 (inactive),0.921 (inactive),-0.786 (inactive),1.4 (inactive),0.146 (inactive),0.98 (inactive),-0.581,0.1
COCCOC(=O)N1C(=O)[C@@]2(c3cc(C#CC4=CCCCC4)ccc31)[C@H](c1ccccc1OCCO)N1[C@H](c3ccccc3)[C@H](c3ccccc3)OC(=O)[C@H]1[C@@H]2C(=O)N1CCCCCCC1,-2.1,0.443,-0.599,-2.38,-2.38,0.737,0.262 (inactive),-0.934,-1.31,0.0309 (inactive),0.133,1.86 (inactive),-4.58 (inactive),0.668 (inactive),0.365 (inactive),2.01 (inactive),0.105 (inactive),-1.32 (inactive),-3.11,-0.0663
C=C(C(=O)CC[C@@H](OC(C)=O)c1ccc(CO)o1)C(C)C,-0.306,-0.317,-0.261,-1.39,-0.812,-1.5,0.241 (inactive),0.544,-0.591,0.246 (inactive),-0.192,-0.788 (inactive),0.0874 (inactive),-1.75 (inactive),2.05 (inactive),-0.396 (inactive),-0.351 (inactive),-0.374 (inactive),0.0268,0.68
C=C(C)c1cc2c(c(CCCCCC)n1)[Si](C(C)C)(C(C)C)OC2,-0.926,-0.197,-0.567,0.134,0.414,-0.592,-0.617 (inactive),0.56,-0.369,0.867 (inactive),-0.0592,1.37 (inactive),0.272 (inactive),4.59 (inactive),-0.735 (inactive),1.06 (inactive),0.251 (inactive),0.246 (inactive),0.16,0.0623
CCOC(=O)[C@H]1[C@@H]2C(=O)N3CCC[C@H]3[C@H](O[Si](C(C)C)(C(C)C)C(C)C)[C@H]2C=C2CCN(S(=O)(=O)c3ccc(C)cc3)C[C@H]21,0.487,0.302,-1.18,-2.91,-4.09,1.51,-0.603 (inactive),-1.06,-0.814,-0.742 (inactive),-1.01,0.212 (inactive),-1.84 (inactive),-0.627 (inactive),0.318 (inactive),-0.598 (inactive),-0.146 (inactive),-0.641 (inactive),-3.37,-0.148
O=C1OCCC=C[C@H]2OC34C=CCN(Cn5nnc6ccccc65)C(=O)[C@H]3N(CCCCCCO)C(=O)[C@@H]4C12 (stereo not given in full),0.16,-0.808,-0.381,1.78,-0.264,0.515,0.256 (inactive),-0.137,-0.5,-0.356 (inactive),-0.677,0.506 (inactive),-2.51 (inactive),-0.272 (inactive),0.205 (inactive),0.587 (inactive),0.603 (inactive),0.703 (inactive),-0.288,-0.302
COCCOC(=O)N1C(=O)[C@@]2(c3cc(C#CC4(O)CCCCCC4)ccc31)[C@H](c1ccc(O)cc1)N1[C@H](c3ccccc3)[C@H](c3ccccc3)OC(=O)[C@H]1[C@@H]2C(=O)NC[C@H](O)c1ccccc1,0.121,0.266,-0.31,-1.49,-3.49,-2.3,-1.27 (inactive),-1.15,-0.715,0.0025 (inactive),0.267,0.31 (inactive),-1.45 (inactive),0.658 (inactive),1.29 (inactive),0.657 (inactive),0.157 (inactive),-0.105 (inactive),-1.62,0.367
CCCCCCCCCCC(O)C1C=CC2C(=O)N(C)C(=O)C2N1Nc1ccc([N+](=O)[O-])cc1[N+](=O)[O-] (stereo not given),-0.783,-0.801,-1.2,-3.69,-4.05,0.693,-1.21 (inactive),-0.935,-1.8,-0.283 (inactive),-1.62,0.869 (inactive),-1.64 (inactive),-1.39 (inactive),0.695 (inactive),0.945 (inactive),-1.26 (inactive),-0.459 (inactive),-1.67,-0.0994
